Experimental data reported in PubChem BioAssay (NCATS).
Inconclusive results are not listed. The source made the active and inactive calls. Calls come from the whole dose curve; as a rule, active = well fitted inhibition curve with a large enough effect; inconclusive = small, poorly fitted or top-dose-only effect; inactive = flat fitted curve, though single readings scatter.

Experiment: Drug repurposing screens with cells derived from glioblastoma tumor samples (AID 1345199); note: nearly all actives have a fitted effect of over 40% in size
Details: GBM patient neurospheres viability, ATP luminescence, 48 h; at 20 µM (top of the series); tumour line C
Outline: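 Four patient lines of CD133+ GBM neurospheres were screened at several concentrations; hits were retested in those lines plus three slower-growing GBM lines, using 48-hour treatment and ATP-based viability.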
% is set by controls: 0 for no effect and ±100 for the full control effect.

Row | SMILES | activity, negative = cell killing
1 | COc1ccc(OC)c(C(O)CNC(=O)CN)c1 (centres undefined) | -8.51% (inactive)
2 | CN1CCCC(CC2c3ccccc3Sc3ccccc32)C1 (centres undefined) | 5.58% (inactive)
3 | C/C=C(/C(=C/C)c1ccc(O)cc1)c1ccc(O)cc1 | -5.62% (inactive)
4 | CCCCCCCCCCCCCCCC[N+](C)(C)CCN(Cc1ccc(OC)cc1)c1ncccn1 | -23.1% (inactive)
5 | CC1=C(C(=O)O)N2C(=O)[C@@H](NC(=O)[C@H](N)c3ccc(O)cc3)[C@H]2SC1 | -0.623% (inactive)

Same assay, conditions: GBM patient neurospheres viability, ATP luminescence, 48 h; at 21.2 µM (top of the series); tumour line B

Row | SMILES | activity, negative = cell killing
6 | COc1ccc(OC)c(C(O)CNC(=O)CN)c1 (centres undefined) | -10.1% (inactive)
7 | C/C=C(/C(=C/C)c1ccc(O)cc1)c1ccc(O)cc1 | -8.12% (inactive)
8 | CC1=C(C(=O)O)N2C(=O)[C@@H](NC(=O)[C@H](N)c3ccc(O)cc3)[C@H]2SC1 | -10.2% (inactive)

Same assay, conditions: GBM patient neurospheres viability, ATP luminescence, 48 h; at 21.2 µM (top of the series); tumour line D

Row | SMILES | activity, negative = cell killing
9 | COc1ccc(OC)c(C(O)CNC(=O)CN)c1 (centres undefined) | -7.78% (inactive)
10 | C/C=C(/C(=C/C)c1ccc(O)cc1)c1ccc(O)cc1 | -22.4% (inactive)
11 | CC1=C(C(=O)O)N2C(=O)[C@@H](NC(=O)[C@H](N)c3ccc(O)cc3)[C@H]2SC1 | -21.8% (inactive)

Same assay, conditions: GBM patient neurospheres viability, ATP luminescence, 48 h; at 45.9 µM (top of the series); tumour line B

Row | SMILES | activity, negative = cell killing
12 | Cc1c(C(C)C)c(=O)n(-c2ccccc2)n1C | -4.08% (inactive)
13 | CN(C)C(=S)SC(=S)N(C)C | -2.75% (inactive)
14 | CCOc1ccc2nc3cc(N)ccc3c(N)c2c1 | -17.9% (inactive)
15 | CCC(C(=O)OCCN(CC)CC)c1ccccc1 (centres undefined) | -10.7% (inactive)
16 | CCCN1CCCC[C@H]1C(=O)Nc1c(C)cccc1C | -11.5% (inactive)
17 | COc1cc(-c2ccc(=O)[nH]n2)ccc1OC(F)F | -9.45% (inactive)
18 | OC[C@H]1O[C@@H](n2cnc3c(=S)nc[nH]c32)[C@H](O)[C@@H]1O | -25.4% (inactive)
19 | CO/N=C1\CN(c2nc3c(cc2F)c(=O)c(C(=O)O)cn3C2CC2)CC1CN (centres undefined) | -0.703% (inactive)
20 | CC(=O)Oc1ccc(C(c2ccc(OC(C)=O)cc2)c2ccccn2)cc1 | -5.88% (inactive)
21 | CN(C/C=C/c1ccccc1)Cc1cccc2ccccc12 | -26.7% (inactive)
22 | O=C1OC(c2ccc(O)cc2)(c2ccc(O)cc2)c2ccccc21 | -16.9% (inactive)

Same assay, conditions: GBM patient neurospheres viability, ATP luminescence, 48 h; at 45.9 µM (top of the series); tumour line D

Row | SMILES | activity, negative = cell killing
23 | Cc1c(C(C)C)c(=O)n(-c2ccccc2)n1C | -9.96% (inactive)
24 | CN(C)C(=S)SC(=S)N(C)C | -2.32% (inactive)
25 | CCOc1ccc2nc3cc(N)ccc3c(N)c2c1 | -30.3% (inactive)
26 | CCC(C(=O)OCCN(CC)CC)c1ccccc1 (centres undefined) | 13.4% (inactive)
27 | CCCN1CCCC[C@H]1C(=O)Nc1c(C)cccc1C | -25.5% (inactive)
28 | COc1cc(-c2ccc(=O)[nH]n2)ccc1OC(F)F | -28.9% (inactive)
29 | CO/N=C1\CN(c2nc3c(cc2F)c(=O)c(C(=O)O)cn3C2CC2)CC1CN (centres undefined) | -7.84% (inactive)
30 | CC(=O)Oc1ccc(C(c2ccc(OC(C)=O)cc2)c2ccccn2)cc1 | -3.54% (inactive)
31 | CN(C/C=C/c1ccccc1)Cc1cccc2ccccc12 | -18.5% (inactive)
32 | O=C1OC(c2ccc(O)cc2)(c2ccc(O)cc2)c2ccccc21 | -16.2% (inactive)

Same assay, conditions: GBM patient neurospheres viability, ATP luminescence, 48 h; at 46 µM (top of the series); tumour line A

Row | SMILES | activity, negative = cell killing
33 | Cc1c(C(C)C)c(=O)n(-c2ccccc2)n1C | -22.1% (inactive)
34 | N[C@H](Cc1c[nH]c2ccccc12)C(=O)O | 21.7% (inactive)
35 | CN(C)C(=S)SC(=S)N(C)C | -14.5% (inactive)
36 | CCOc1ccc2nc3cc(N)ccc3c(N)c2c1 | -14.8% (inactive)
37 | CCC(C(=O)OCCN(CC)CC)c1ccccc1 (centres undefined) | -28.5% (inactive)
38 | CC(=O)Oc1ccc(C(c2ccc(OC(C)=O)cc2)c2ccccn2)cc1 | -29.3% (inactive)

Same assay, conditions: GBM patient neurospheres viability, ATP luminescence, 48 h; at 46.1 µM (top of the series); tumour line C

Row | SMILES | activity, negative = cell killing
39 | C[n+]1c2cc(N)ccc2cc2ccc(N)cc21 (tested in a mixture with another compound) | -16% (inactive)
40 | Cc1c(C(C)C)c(=O)n(-c2ccccc2)n1C | -13.8% (inactive)
41 | N[C@H](Cc1c[nH]c2ccccc12)C(=O)O | 0.799% (inactive)
42 | CN(C)C(=S)SC(=S)N(C)C | -7.02% (inactive)
43 | CCOc1ccc2nc3cc(N)ccc3c(N)c2c1 | 1.93% (inactive)
44 | CCC(C(=O)OCCN(CC)CC)c1ccccc1 (centres undefined) | 0.404% (inactive)
45 | CCCN1CCCC[C@H]1C(=O)Nc1c(C)cccc1C | -6.18% (inactive)
46 | COc1cc(-c2ccc(=O)[nH]n2)ccc1OC(F)F | -14.1% (inactive)
47 | Oc1ccc(O)cc1 | -0.769% (inactive)
48 | CO/N=C1\CN(c2nc3c(cc2F)c(=O)c(C(=O)O)cn3C2CC2)CC1CN (centres undefined) | 13.8% (inactive)
49 | CCCSS/C(CCO)=C(\C)N(C=O)Cc1cnc(C)nc1N | -24.8% (inactive)
50 | Cc1c(C)n(CCN(C)C)c2ccc(C(=O)OCCN(C)C)cc12 | -23.7% (inactive)
51 | Oc1c(I)cc(Cl)c2cccnc12 | -11.9% (inactive)
52 | CN(C/C=C/c1ccccc1)Cc1cccc2ccccc12 | -27.1% (inactive)
53 | C=C(CC)C(=O)c1ccc(OCC(=O)O)c(Cl)c1Cl | 1.71% (inactive)
54 | O=C1OC(c2ccc(O)cc2)(c2ccc(O)cc2)c2ccccc21 | 2.26% (inactive)
